Measured values taken from PubChem BioAssay (Tox21).
Results filed as inconclusive are left out. Activity calls are given as the source filed them. Unless noted, calls come from the whole dose curve; as a rule, active = well fitted curve in the direction sought with a large enough effect in the repeat runs; inconclusive = weak or mixed curves; inactive = no such curve, though single readings can be large; an effect the other way counts as inactive or inconclusive.

Columns and labels:
[1] = qHTS assay to identify small molecule antagonists of the glucocorticoid receptor (GR) signaling pathway - cell viability counter screen (AID 720693); note: nearly all actives have a fitted effect of over 55% in size
[2] = qHTS assay for identifying genotoxic compounds that show differential cytotoxicity against isogenic chicken DT40 cell lines with known DNA damage response pathways - wild type cell line (AID 743012); note: nearly all actives have a fitted effect of over 60% in size; note: potency is the fitted concentration of half-maximal effect
Method in brief: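 Viability by ATP luminescence (CellTiter-Glo, 30 min RT) after 40 h compound treatment at 37 C/5% CO2, using 300 parental DNA repair-proficient DT40 cells per well.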

[3] = qHTS assay for identifying genotoxic compounds that show differential cytotoxicity against isogenic chicken DT40 cell lines with known DNA damage response pathways - Rad54/Ku70 mutant cell line (AID 743015); note: nearly all actives have a fitted effect of over 60% in size; note: potency is the fitted concentration of half-maximal effect
[4] = qHTS assay to identify small molecule antagonists of the androgen receptor (AR) signaling pathway - cell viability counter screen (AID 743033; note: nearly all actives have a fitted effect of over 45% in size)
[5] = qHTS assay to identify small molecule antagonists of the androgen receptor (AR) signaling pathway using the MDA cell line - cell viability counter screen (AID 743041; note: nearly all actives have a fitted effect of over 45% in size)
Method in brief: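 qHTS viability read-out; MDA-kb2 AR-luc; R1881-stimulated; 16 h exposure at 37C, 0% CO2; CellTiter-Fluor, 30 min; fluorescence intensity.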

[6] = qHTS assay for identifying genotoxic compounds that show differential cytotoxicity against isogenic chicken DT40 cell lines with known DNA damage response pathways - Rev3 mutant cell line (AID 743014); note: nearly all actives have a fitted effect of over 55% in size; note: potency is the fitted concentration of half-maximal effect
[7] = molecular target: Androgen receptor (Homo sapiens) (UniProt P10275); assay: qHTS assay to identify small molecule antagonists of the androgen receptor (AR) signaling pathway (AID 743035; active = well fitted inhibition curve with a large enough effect in the signal ratio in the repeat runs, not every such curve was filed as active; the % refers to the signal ratio)
Method in brief: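 Antagonist mode: AR-bla HEK293 cells co-treated with test compounds and agonist R1881 for 16 h at 37C, 5% CO2. Beta-lactamase activity read as FRET fluorescence after 2 h room-temperature substrate loading.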

[8] = molecular target: Androgen receptor (Homo sapiens) (UniProt P10275); assay: qHTS assay to identify small molecule agonists of the androgen receptor (AR) signaling pathway using the MDA cell line (AID 743040; note: nearly all actives have a fitted effect of over 20% in size; note: potency is the fitted concentration of half-maximal effect)
Method in brief: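 Agonist activity is measured as luciferase luminescence in human MDA-kb2 cells whose MMTV reporter responds to both AR and GR. Compounds in DMSO incubate 16 h at 37C, 0% CO2, and ONE-Glo is read after 30 min.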

[9] = molecular target: Androgen receptor (Homo sapiens) (UniProt P10275); assay: qHTS assay to identify small molecule antagonists of the androgen receptor (AR) signaling pathway using the MDA cell line (AID 743042; note: nearly all actives have a fitted effect of over 55% in size)
Method in brief: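 MDA-kb2 cells (human breast carcinoma, stably carrying an MMTV-luciferase reporter responsive to AR and GR) were plated at 3,000 cells/well and preincubated 5 hr at 37C, then given compound plus R1881 agonist for 16 h. ONE-Glo luminescence was read.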

[10] = molecular target: Androgen receptor (Homo sapiens) (UniProt P10275); assay: qHTS assay to identify small molecule agonists of the androgen receptor (AR) signaling pathway (AID 743036; active = well fitted activation curve with a large enough effect in the signal ratio in the repeat runs, with a control signal flat, not every such curve was filed as active; the % refers to the signal ratio; note: potency is the fitted concentration of half-maximal effect)
Method in brief: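 HEK293 cells stably carrying a UAS-driven beta-lactamase reporter (GeneBLAzer AR-UAS-bla-GripTite) were plated at 2,000 cells/well, rested 4 h at 37C, then exposed to compounds in DMSO for 16 h. LiveBLAzer B/G FRET substrate was added for 2 h at room temperature; fluorescence read.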

Measured: Potency

Androgen receptor (Homo sapiens), sequence (P10275 whole entry, looked up): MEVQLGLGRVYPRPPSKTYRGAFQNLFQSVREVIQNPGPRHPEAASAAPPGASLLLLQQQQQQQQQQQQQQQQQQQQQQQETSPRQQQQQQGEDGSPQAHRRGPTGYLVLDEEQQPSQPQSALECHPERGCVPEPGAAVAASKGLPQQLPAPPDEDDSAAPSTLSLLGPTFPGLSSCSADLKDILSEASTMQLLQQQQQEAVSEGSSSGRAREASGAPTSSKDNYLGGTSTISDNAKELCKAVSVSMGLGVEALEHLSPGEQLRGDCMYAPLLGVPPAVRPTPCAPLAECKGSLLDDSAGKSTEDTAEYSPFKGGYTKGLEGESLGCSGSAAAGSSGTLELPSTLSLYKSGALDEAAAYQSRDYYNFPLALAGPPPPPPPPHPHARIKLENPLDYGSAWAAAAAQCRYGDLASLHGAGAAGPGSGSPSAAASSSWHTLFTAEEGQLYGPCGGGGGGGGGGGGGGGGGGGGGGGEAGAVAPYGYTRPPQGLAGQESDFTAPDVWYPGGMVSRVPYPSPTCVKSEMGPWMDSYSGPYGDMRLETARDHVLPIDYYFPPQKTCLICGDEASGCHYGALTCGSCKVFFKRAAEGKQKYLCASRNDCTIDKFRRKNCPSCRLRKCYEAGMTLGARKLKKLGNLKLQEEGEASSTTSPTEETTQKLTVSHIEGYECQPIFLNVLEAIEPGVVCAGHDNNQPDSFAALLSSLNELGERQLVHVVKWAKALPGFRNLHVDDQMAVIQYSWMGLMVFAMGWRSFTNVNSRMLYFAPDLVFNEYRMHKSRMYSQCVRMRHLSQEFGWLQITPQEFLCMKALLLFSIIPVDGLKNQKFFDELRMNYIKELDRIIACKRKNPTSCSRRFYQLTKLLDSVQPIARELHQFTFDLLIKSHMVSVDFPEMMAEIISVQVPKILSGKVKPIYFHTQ

CC(/C=C/C=C(\C)C(=O)O[C@@H]1O[C@H](CO[C@@H]2O[C@H](CO)[C@@H](O)[C@H](O)[C@H]2O)[C@@H](O)[C@H](O)[C@H]1O)=C\C=C\C=C(C)\C=C\C=C(/C)C(=O)O[C@@H]1O[C@H](CO[C@@H]2O[C@H](CO)[C@@H](O)[C@H](O)[C@H]2O)[C@@H](O)[C@H](O)[C@H]1O
inactive: [1] | [2] | [3] | [4] | [5]

O=C(COc1ccc(Cl)cc1)OCCNC12CC3CC(CC(C3)C1)C2
inactive: [1] | [2] | [4] | [5]

CN[C@@H]1[C@H](O[C@H]2[C@H](O[C@H]3[C@H](O)[C@@H](O)[C@H](N=C(N)N)[C@@H](O)[C@@H]3N=C(N)N)O[C@@H](C)[C@]2(O)C=O)O[C@@H](CO)[C@H](O)[C@H]1O
inactive: [1] | [2] | [3] | [4] | [5]

CCCCC/C=C\CCC(=O)N[C@H]1[C@H](Oc2c3cc4cc2Oc2ccc(cc2Cl)[C@@H](O[C@@H]2O[C@H](CO)[C@@H](O)[C@H](O)[C@H]2NC(C)=O)[C@@H]2NC(=O)[C@H](NC(=O)[C@@H]4NC(=O)[C@H]4NC(=O)[C@@H](Cc5ccc(c(Cl)c5)O3)NC(=O)[C@H](N)c3ccc(O)c(c3)Oc3cc(O)cc4c3)c3ccc(O)c(c3)-c3c(O[C@H]4O[C@H](CO)[C@@H](O)[C@H](O)[C@@H]4O)cc(O)cc3[C@@H](C(=O)O)NC2=O)O[C@H](CO)[C@@H](O)[C@@H]1O
inactive: [1] | [2] | [3] | [4] | [5]

CN1CCc2c(c3ccccc3n2Cc2ccccc2)C1
inactive: [1] | [6] | [4] | [5]

Cc1cccc(C)c1N(CCCc1cccnc1)C(=O)C(C)N (stereo not given)
not listed: [2] | [10]
inactive: all other assays above

CC(C)(CO)[C@@H](O)C(=O)NCCCC(=O)O
not listed: [2] | [6]
inactive: all other assays above

CC(C)(C)NCC(O)CSc1nc(-c2ccc(C(N)=O)s2)cs1 (stereo not given)
inactive: [1] | [6] | [4] | [5]

CCN(CC)c1ccc(N=Nc2ccc(S(=O)(=O)N(C)C)cc2)c(S(=O)(=O)NCC[n+]2ccccc2)c1
not listed: [2] | [3] | [10]
inactive: all other assays above

CCOC(=O)[C@H](CS)NCCN[C@@H](CS)C(=O)OCC
inactive: [1] | [6] | [4] | [5]

CN1CCN2c3ncccc3Cc3ccccc3C2C1 (stereo not given)
inactive: [1] | [6] | [5]

CCC(=O)NCCC1CCc2ccc3c(c21)CCO3 (stereo not given)
active: [2] 26.6 µM
not listed: [3] | [4] | [6]
inactive: all other assays above

[O]=[Bi][O]C(=O)[O][Bi]=[O]
inactive: [1] | [6] | [4] | [5]

CC(NNC(=O)c1ccccc1)c1ccccc1 (stereo not given)
not listed: [2] | [7] | [10]
inactive: all other assays above

CC1(C)C(\C=C/C=C\C=C/C=C2/N(CCCCS(=O)(=O)O)c3ccc4ccccc4c3C2(C)C)=[N+](CCCCS(=O)(=O)[O-])c2ccc3ccccc3c21
inactive: [1] | [4] | [7] | [8]
active: [6] 26.6 µM | [3] 29.8 µM

CC(C)NCC(O)COc1ccccc1-n1cccc1 (stereo not given)
inactive: [1] | [6] | [3] | [4] | [5]

O=C(OCCO)c1ccccc1O
inactive: [1] | [6] | [3] | [4] | [5]

C=C1c2c(Cl)ccc(O)c2C(O)=C2C(=O)[C@]3(O)C(O)=C(C(N)=O)C(=O)[C@@H](N(C)C)[C@@H]3[C@@H](O)[C@H]12
inactive: [1] | [6] | [4] | [8] | [5] | [9]

CCC(=O)OCC(=O)[C@@]1(OC(=O)CC)[C@H](C)C[C@H]2[C@H]3[C@H]([C@@H](O)C[C@@]21C)[C@@]1(C)C=CC(=O)C=C1C[C@H]3Cl
active: [10] 0.144 µM | [8] 0.0403 µM
not listed: [2] | [3]
inactive: all other assays above

O=C(Nc1ccc(O)cc1)c1ccccc1O
inactive: [1] | [3] | [4] | [8] | [5] | [9]

CO[C@@H]1[C@@H](O[C@@H]2O[C@H](C)[C@@H](O[C@H]3C[C@@](C)(O)[C@@H](O)[C@H](C)O3)[C@H](N(C)C)[C@H]2O)[C@@H](CC=O)C[C@@H](C)[C@@H](O[C@@H]2CC[C@H](N(C)C)[C@@H](C)O2)/C=C/C=C/C[C@@H](C)OC(=O)C[C@H]1O
inactive: [1] | [2] | [4] | [5]
